This is an account of results in PubChem BioAssay (NCATS).

Records with an inconclusive call do not appear. Where a call stands in place of a potency, no number is given. Calls of active or inactive are those of the source. Calls come from the whole dose curve; tested in HEK293 reporter line.
Potency is the fitted concentration of half-maximal effect.

The nature of the experiment: qHTS for Inhibitors of the Functional Ribonucleoprotein Complex (vRNP) of Lassa (LASV) Arenavirus: LASV Primary Screen - GLuc reporter signal (AID 1347082). Note: nearly all actives have a fitted effect of over 60% in size. To be noted: LASV minigenome vRNP, Gaussia luciferase reporter; series mostly up to 57.5 µM. A general note: In qHTS, concentration-response curves come from the screen itself.
For `CC(=O)Oc1ccccc1C(=O)O`, the Potency result is “inactive”. As for `COc1ccccc1O`, the Potency result is “inactive”. Next, `CC(C[N+](C)(C)C)OC(N)=O` (stereo not given): “inactive”; `COc1cc(Nc2ncc3c(n2)-c2ccc(Cl)cc2C(c2c(F)cccc2OC)=NC3)ccc1C(=O)O`: “inactive”; `CC(C)(C)c1cc(C(C)(C)C)c(NC(=O)c2c[nH]c3ccccc3c2=O)cc1O`: “inactive”. As for `CS(=O)(=O)c1cccc(CNc2nc(Nc3ccc4c(c3)CCC(=O)N4)ncc2C(F)(F)F)c1`, the Potency result is “inactive”.

For `CC(C)C[C@H](NC(=O)[C@@H](O)[C@H](N)Cc1ccccc1)C(=O)O`, the Potency entry is “inactive”.

Take `COc1ccc(CC2SC(=O)NC2=O)cc1C(=O)NCc1ccc(C(F)(F)F)cc1` (stereo not given): the Potency result was “inactive”. Next, `Nc1ccccc1NC(=O)c1ccc(CNc2nccc(-c3cccnc3)n2)cc1`: “inactive”; `CN(C)c1ccc(N=NS(=O)(=O)O)cc1`: “inactive”; `CN(C)CCN(C)C(=O)c1ccc(NC(=O)Nc2ccc(-c3nc(N4CCOCC4)c4ccn(CC(F)(F)F)c4n3)cc2)cc1`: 0.0485 µM (active). As to `O=C(O)CNC(=O)CNC(=O)CNC(=O)CSC(=O)c1ccccc1`, the Potency result was “inactive”. As for `N#Cc1c(O)c2c(-c3ccc(-c4ccccc4O)cc3)csc2[nH]c1=O`, the entry is “inactive”. In the case of `CCc1c(C)[nH]c2c1C(=O)C(CN1CCOCC1)CC2` (stereo not given), the Potency entry is “inactive”. As for `Nc1cccc(S(=O)(=O)N2CCCN(S(=O)(=O)c3ccc4c(c3)OCCO4)CC2)c1`, the entry is “inactive”; as for `CC1(C)OC2=C(C(=O)c3ccccc3C2=O)[C@H](NCc2ccccc2)[C@H]1O`, 2.73 µM (active). In the case of `CC(C)(C(=O)NCC(F)(F)C(F)(F)F)C(=O)N[C@@H]1C(=O)Nc2ccccc2-c2ccccc21`, the Potency was 24.3 µM (active). As for `CCCCC(CC)COC(=O)c1ccccc1C(=O)O` (stereo not given), the entry is “inactive”. As for `CC(=O)Oc1cccc(C)c1`, the Potency entry is “inactive”. In the case of `NCCCC(N)(C(=O)O)C(F)F` (stereo not given), the Potency result is “inactive”. As for `[O-][n+]1cccc(CO)c1`, the entry is “inactive”; as for `CCN1CCN(Cc2ccc(-c3cc4c(N[C@H](C)c5ccccc5)ncnc4[nH]3)cc2)CC1`, “inactive”.

For the compound `CCCCCCCC(=O)OCC(O)CO` (stereo not given), the Potency entry was “inactive”. Regarding `COc1ccc2c(c1)CC[C@H]1[C@@H]2CC[C@]2(C)[C@@H](NCCCCCCN3C(=O)C=CC3=O)CC[C@H]12`, the Potency result is “inactive”. With `Cc1ccccc1N=Nc1ccc(N=Nc2c(O)ccc3ccccc23)c(C)c1`, the Potency result is “inactive”. For `COc1cccc(OC)c1-c1cc(C(=O)NC2(C(=O)O)C3CC4CC(C3)CC2C4)nn1-c1ccnc2cc(Cl)ccc12` (stereo not given), the Potency result is “inactive”. Next, `OCCC#Cc1nc(-c2ccc(F)cc2)c(-c2ccncc2)n1CCCc1ccccc1`: “inactive”; `CC(=O)NC(C)c1ccc(Oc2ccc(OC(C)C)cc2)cc1` (stereo not given): “inactive”; `NC(=O)C1CCCc2c1[nH]c1ccc(Cl)cc21` (stereo not given): “inactive”.

Consider `CC(=O)Nc1ccc(O)cc1`, for which the Potency entry is “inactive”. In the case of `N[C@H]1C(O)O[C@H](CO)[C@@H](O)[C@@H]1O` (stereo not given in full), the Potency result was “inactive”. `N#C/C(=C1\SCC(c2ccccc2Cl)S1)n1ccnc1` (stereo not given): the Potency result is “inactive”. With `CC1=C(C/C=C(\C)CCC[C@H](C)CCC[C@H](C)CCCC(C)C)C(=O)c2ccccc2C1=O`, the Potency entry was “inactive”. As for `CC[N+](C)(CC)CCOC(=O)C(O)(c1ccccc1)C1CCCCC1` (stereo not given), the entry is “inactive”; as for `Cc1ccccc1C(C(=O)NC1CCCC1)N(C(=O)Cn1cnc2ccccc21)c1cccc(F)c1` (stereo not given), “inactive”. Regarding `OCCCc1ccccc1`, the Potency result is “inactive”. As for `OC[C@H]1O[C@@H](n2cnc3c2NC=NC[C@@H]3O)C[C@H]1O`, the entry is “inactive”. Next, `CC1=C(/C=C/C(C)=C/C=C/C(C)=C/C(=O)O)C(C)(C)CCC1`: “inactive”. Regarding `CC(C)(C)c1cc(C(=O)O)c(NC(=O)Nc2ccc3[nH]ncc3c2)s1`, the Potency result was “inactive”. For `CCCCCCCCCCCCCC(=O)OC(C)C`, the Potency result is “inactive”.
